The source of these data is PubChem BioAssay AID488920 (Sanford-Burnham Center for Chemical Genomics, 2010).

A short description of the assay: luminescence signal interference by compounds, dose response, artefact control for SENP inhibitor project, biochemical (AID 488920). As to conditions: luminescence interference counterscreen, spectral interferers. On the technique in general: A counterscreen serves to expose hits that act by an unwanted route or on another target.

Each structure is given as a SMILES string. Unmarked numbers belong to inactive results. The source made the active and inactive calls. Rule as the data show it: active = IC50 below about 3 µM; inactive = the rest.

Consider `CCC(C)n1c(NC(=O)c2ccccc2)c(C#N)c2nc3ccccc3nc21` (centres undefined), for which the IC50 (in general, the concentration that gives 50% inhibition) was over 5000 nM. With `O=C1c2ccccc2-c2nnc(-c3ccc(F)cc3)cc21` the figure was 1180 nM (active); with `Cc1ccnc(Nc2nc(-c3ccccc3)cs2)c1`, 824 nM (active). Take `O=c1oc2c(O)cccc2cc1-c1nc2ccccc2[nH]1`: the IC50 was 606 nM (active).

For the compound `Cc1cc(C)nc(Nc2nc(-c3ccccc3)cs2)n1`, the concentration for half-maximal inhibition (IC50) is 865 nM (active). Next, `Cc1ccc(/C=C/c2nc3ccccc3c(=O)[nH]2)cc1`: 403 nM (active). With `Cc1nc(Nc2ccc(C(=O)O)cc2)sc1-c1ccccc1` the figure was 325 nM (active); with `Cc1ccc(C(=O)NNc2cc(N3CCCC3)nc(N3CCCC3)n2)cc1`, over 5000 nM; with `Cc1ccc(NC2=C/C(=N/S(=O)(=O)c3cccs3)c3ccccc3C2=O)cc1`, over 5000 nM. With `O=C(O)c1ccc2cc(-c3ccccc3)[nH]c2c1` the figure was 471 nM (active).

In the case of `CCn1c(O)c(N=Nc2ccc3ccccc3n2)c2ccccc21`, the half-maximal inhibitory concentration (IC50) is 2910 nM (active). Take `O=C(O)c1ccc(NC2=C/C(=N/S(=O)(=O)c3ccccc3)c3ccccc3C2=O)cc1`: the IC50 was over 5000 nM. For the compound `COc1cc([N+](=O)[O-])ccc1N/C=C/C(=O)c1cccs1`, the IC50 is 458 nM (active). As to `CCOc1ccc(/C=C2\CCc3ccccc3C2=O)cc1`, the IC50 is 782 nM (active). Next, `Cc1ccc(S(=O)(=O)/N=C2\C=C(Nc3cccc(C(=O)O)c3)C(=O)c3ccccc32)c(C)c1`: over 5000 nM; `O=C1/C(=C/c2ccc([N+](=O)[O-])cc2)CCc2ccccc21`: 884 nM (active); `CCN(CC)c1ccc(/C=N/NC(=O)c2ccoc2C)c(O)c1`: 2530 nM (active). With `C/C(=N\OC(=O)c1ccc(Br)cc1)c1ccccn1` the figure was 548 nM (active). With `Oc1[nH]c2ccccc2c1N=Nc1ccc(F)cc1` the figure was 888 nM (active); with `CCCCn1c(NC(=O)c2ccccc2Cl)c(C#N)c2nc3ccccc3nc21`, over 5000 nM; with `O=c1[nH]c(Nc2ccccc2)cc2ccccc12`, over 5000 nM. Take `Cn1c(-c2ccccc2)cc2onc(-c3ccccc3)c2c1=O`: the half-maximal inhibitory concentration (IC50) is 607 nM (active). Next, `COc1ccc(C(=O)c2nccc3cc(OC)c(OC)cc23)cc1OC`: over 5000 nM; `COc1cc(C(=O)c2nccc3cc(OC)c(OC)cc23)c([N+](=O)[O-])cc1OC`: over 5000 nM.
